A word on the Inhibition: it is the relative decrease from the control value, in per cent.

Potency and affinity values are given separately.

This experiment relates to Escherichia coli. The following applies: Concentration 20 uM; ASSAY_TEST Inhibition of Bacterial Growth; detection method Absorption (OD600); MEDIA CAMHB; plate type 384well; NBS; CORNING #3640; time 18 hr.
As for `Nc1cccnc1Nc1ccc(Cl)cc1`, the Inhibition is on record as -1.63%.

Turning to `CC(=O)Nc1ccc(-c2noc(CC3CCCN(Cc4cccc(F)c4C)C3)n2)cc1` (stereo not given), the Inhibition is reported as 3.97%.

On to `COc1ccc(-c2nn(C(C)C)c3ncnc(N)c23)cc1OC`, for which the Inhibition is reported as -0.52%.

Turning to `CC(C)C(NC(=O)Cc1cccc2ccccc12)C(=O)Nc1cccc(C#N)c1` (stereo not given), the Inhibition is reported as 6.32%.

With `COc1ccc(OC(C)C(=O)Nc2ccc(Cl)cc2C)cc1` (stereo not given), the Inhibition stood at 5.14%.

Take `Nc1ncnc2[nH]nc(Cc3cccc4ccccc34)c12`: the Inhibition came to 7.05%.

On to `O=C(NCCc1ccn(-c2ccccc2)n1)C1CCCCC1`, for which the Inhibition came to 2.39%.

Take `CC(C)NCC(=O)Nc1cccc(C(=O)Nc2cccc(C(F)(F)F)c2)c1`: the Inhibition is on record as -2.15%.

As to `CC(C)n1nc(-c2cc3c(Cl)cccc3[nH]2)c2c(N)ncnc21`, the Inhibition is 4.95%.

`COc1ccc(CN2CCOc3ccc(C(C)(O)CN(C)C)cc3C2)cc1C` (stereo not given): the Inhibition worked out at 9.29%.

Regarding `CCN(CC)CCCCCCNc1cc(OC)cc2c(C)ccnc12.Cc1ccc(S(=O)(=O)O)cc1`, the Inhibition is 7.48%.

`CN1CCN(c2nccc3nc(-c4ccc(F)c(F)c4)[nH]c23)CC1`: the Inhibition amounted to 8.63%.

Take `CCCc1ccc(S(=O)(=O)Nc2ccc(CN3CCN(CC4CC4)CC3)cc2)cc1`: the Inhibition worked out at 6.87%.

Regarding `N#Cc1ccc(-c2ccc(OCC(N)=O)cc2)cc1`, the Inhibition is -3.93%.

For the molecule `COc1ccc(Cl)cc1NC(=O)CN(C)C(=O)c1cnn(-c2ccccc2)n1`, the Inhibition is reported as -2.51%.

Regarding `Cc1cc(Cl)ccc1NC(=O)CCc1ccc(S(=O)(=O)NCC(C)C)cc1`, the Inhibition came to 9.61%.

As to `CCc1ccc(S(=O)(=O)Nc2cc(CN3CCN(CCC(C)C)CC3)ccc2C)cc1`, the Inhibition stood at 13.04%.

As to `CCc1cc(=O)n(C)c(SC(C)C(=O)Nc2ccc(F)cc2)n1` (stereo not given), the Inhibition came to 4.12%.

With `CC(C)/N=c1\cc2n(-c3ccc(Cl)cc3)c3ccccc3nc-2cc1Nc1ccc(Cl)cc1` [CLOFAZIMINE], the Inhibition is reported as 9.66%.

As to `Cc1cc(C)cc(COc2ccc3c(C)c(CCC(=O)O)c(=O)oc3c2C)c1`, the Inhibition was 4.13%.

Take `CC(C)C(C(=O)Nc1ccc(S(=O)(=O)N(C)C)cc1)c1ccc(Cl)cc1` (stereo not given): the Inhibition came out at 11.91%.

Consider `CC(=O)N1CCc2cc3nc(C)cc(C)c3cc21`, for which the Inhibition is on record as 5.79%.

As to `CCc1nc2ccc(Cl)cn2c1C(=O)NCc1ccc(N2CCC(c3ccc(OC(F)(F)F)cc3)CC2)cc1` [TELACEBEC], the Inhibition is given as 13.17%.

Regarding `Cc1ccc(NC(=O)c2nc[nH]c2C(=O)Nc2nc3ccccc3[nH]2)c(C)c1`, the Inhibition came out at 12.12%.

Turning to `c1ccc2c(c1)CN(CC1CC1)CC1(CCN(Cc3c[nH]c4cnccc34)CC1)O2`, the Inhibition was found to be 1.67%.

Turning to `FC(F)(F)c1cc(NCCc2ccccc2)nc(-c2ccccn2)n1`, the Inhibition is -6.09%.

`Cc1ccc(-c2cc(C(=O)Nc3cccnc3)c3cc(Br)ccc3n2)cc1`: the Inhibition was determined as 9.4%.

Take `O=C(NCc1cc(Cl)cc(Cl)c1)c1c(C(F)(F)F)nc2ccccn12`: the Inhibition was 10.43%.

`COc1nc2ccc(Br)cc2cc1[C@@H](c1ccccc1)[C@@](O)(CCN(C)C)c1cccc2ccccc12.O=C(O)C(F)(F)F`: the Inhibition stood at 2.08%.

As for `CCOC(=O)c1c(NC(=O)c2c(F)c(F)c(F)c(F)c2F)sc(C(N)=O)c1C`, the Inhibition turned out to be 12.47%.

For the molecule `NC(=O)c1cc(Br)ccc1OCCOc1ccccc1`, the Inhibition is -2.13%.

Turning to `CCC(Sc1nc2ccccc2o1)C(=O)Nc1nccs1` (stereo not given), the Inhibition amounted to 11.9%.

`Clc1ccc(CCNc2cc(-c3ccccc3)nc3ncnn23)cc1`: the Inhibition worked out at 4.96%.

Take `Cc1cc(OCC(=O)NCc2ccccc2)c2cc(Br)ccc2n1`: the Inhibition is on record as 7.85%.

Regarding `CC(C)=CCC/C(C)=C\CNCCNC1C2CC3CC(C2)CC1C3` (stereo not given), the Inhibition stood at 10.47%.
